Screen size: about 69,000 compounds; about 8,600 (12%) showed an effect of 50% or more. The sample as a whole holds a higher share of strong results than the screen did.
Test system: Plasmodium berghei
Test: Screen against P. berghei liver stage (PbLuc), transformed with Luciferase, at 10uM
Assay type: functional, HepG2
Conditions: tested at 10 uM

| SMILES | INHIBITION |
| --- | --- |
| O=C(c1cccs1)N1CCc2nnc(COc3cncnc3)n2CC1 | 28.2% |
| O=C1CCC2(CCCN(Cc3nnc(C4CC4)o3)C2)CN1CCO (centres undefined) | 34.4% |
| Cc1oc(C(=O)O)cc1S(=O)(=O)Nc1cc(Br)ccc1F | -0.96% |
| CCc1nc(CN2CCCN(C(=O)COCC3CC3)CC2)cs1 | 54.3% |
| Cc1cc(F)ccc1S(=O)(=O)NCC(O)c1cccn1C (centres undefined) | -1.99% |
| CN(Cc1cccs1)c1nc2c(cnn2C(C)(C)C)c(=O)[nH]1 | 53.5% |
| CCc1cccc(OC2CN(C(=O)[C@@H](N)[C@@H](C)O)C2)c1 | 62.4% |
| Cc1nnsc1-c1nnc2sc(C3CCC3)nn12 | -13.1% |
| O=C(c1c[nH]c(=O)c(Cl)c1)N1CCc2ccccc2C1 | -29.6% |
| COc1ccc(N2CCN(C(=O)COc3nccc(C)n3)CC2)cc1 | 36.8% |
| COCCN1CCN(Cc2ccncc2)[C@H]2CS(=O)(=O)C[C@H]21 | 63.5% |
| CC(C)(C)NC(=O)c1ccc(COCC(F)(F)F)o1 | 14.2% |
| Cc1nnc(C2Cc3ccccc3CN2Cc2c(C)noc2C)o1 (centres undefined) | 19.5% |
| Cc1cc(NC(=O)CN2CCn3c(nnc3C(C)C)C2)n(C)n1 | 22.2% |
| CCOCC1CN(C(=O)c2cscn2)Cc2cn(C)nc21 (centres undefined) | 17.1% |
| Cn1cc(C(=O)N[C@@H]2CN(CC3CCOCC3)[C@@H]3CCCO[C@@H]32)cn1 | -14.4% |
| Cn1cnc2c1C(COCc1cccnc1)N(Cc1nccs1)CC2 (centres undefined) | 20.1% |
| CCc1nccn1C1CCCN(C(=O)c2ccc3nnc(C)n3c2)C1 (centres undefined) | -6.44% |
| OC(CN1CCC(c2ccn[nH]2)CC1)c1cc(F)ccc1F (centres undefined) | -4.94% |
| CCS(=O)(=O)Nc1ccc2oc(C)c(C(C)=O)c2c1 | 28.5% |
| COCC(=O)N1CCN(Cn2nc(C)c(Br)c2C)CC1 | -36.4% |
| COc1cccc(CN2CCCCC2Cn2nc(C)nc2C)c1 (centres undefined) | -59.4% |

| SMILES | INHIBITION |
| --- | --- |
| Oc1ccc2oc3c(c2c1CN1CCOCC1)CCCC3 | -115% |
| Cc1cnn(CCNCC(O)COc2ccc(F)cc2)c1 (centres undefined) | 54.4% |
| CC(=O)c1ccc(OCC(C)O)cc1O (centres undefined) | 47.1% |
| Cc1nc2c(c(C)c1CC(=O)NCc1cccs1)c(=O)[nH]n2C | -0.219% |
| O=C(CN1CC(n2cccn2)C1)NCCC1=CCCCC1 | -77.3% |
| CC(C)(C)c1nnc(CN2CCOC(Cn3cccn3)C2)o1 (centres undefined) | 59.7% |
| O=C(Cc1ccccc1)N1CCN(Cc2noc(C3CC3)n2)CC1 | 1.77% |
| CN(CCn1cccn1)C1CCCN(Cc2noc(C3CC3)n2)C1 (centres undefined) | 39.7% |
| CC(=O)c1sc(Nc2ccc(Cl)cn2)nc1C | -9.27% |
| CS(=O)(=O)c1cc(Cl)cnc1C1CCN(C(=O)C2CCOCC2)CC1 | 24.8535% |
| CS(=O)(=O)c1snnc1C1CCCN(Cc2ccncc2)C1 (centres undefined) | 9.93% |
| CO[C@@H]1CCN(Cc2cccs2)[C@@H]2CN(Cc3ccncc3)C[C@@H]21 | 46.4% |
| CCN1CCN(C(=O)c2nc(C)n(-c3ccccc3Cl)n2)CC1 | 50.4% |
| Cc1cccc(CN2CCC3(CC2)CC(Oc2cccnc2)C3)n1 | 0.923% |
| COCCOc1cccc(CNCC2CN(C)CCO2)c1 (centres undefined) | 7.12% |
| O=C(c1sccc1C1CC1)N1CCN(CC(F)(F)F)CC1 | 27.6% |
| O=C(CCN1CCC(c2cc3ccccc3[nH]2)CC1)N1CCOCC1 | 39.7% |
| CO[C@@H]1CCC[C@@H](N(C)C(=O)c2cc(F)ccc2F)[C@H]1O | -10.4% |
| CN(Cc1ccccc1)S(=O)(=O)N1C[C@H](C2CC2)[C@@H](N)C1 | -43.1% |
| CC(C)[C@]1(O)CN(C(=O)COCC(N)=O)C[C@H]1C | 10.6% |
| CN(C)Cc1cnc2n1CCN(C(=O)Cc1ccc(F)cc1)CC2 | 52.6% |
| CN(CCc1ccccc1)Cc1c(C2CCOCC2)[nH]c2ncccc12 | 17.125% |

| SMILES | INHIBITION |
| --- | --- |
| CC(NCCN1CCC(N(C)C)CC1)c1ccc(F)cc1N(C)C (centres undefined) | 40.6% |
| CCc1ncc(CN2C[C@@H]3CC[C@H]2CN(C(=O)C2CCC2)C3)cn1 | 62.6% |
| CN(C)C(=O)N1CCC2(CC1)C(=O)N(CC1CCOC1)c1ccccc12 (centres undefined) | 7.5% |
| Cn1c(CN2CCOC(CCc3ccncn3)C2)nc2ccccc21 (centres undefined) | 38.8% |
| O=C(Cc1ccsc1)N1CCCC(CNS(=O)(=O)Cc2ccccc2)C1 (centres undefined) | 34.6% |
| O=C(c1cn(-c2ccc(F)cc2)nn1)N1CCCC(n2cccn2)C1 (centres undefined) | -73.2% |
| Cc1ccoc1C(=O)NCCOc1ncc(Cl)cc1Cl | 52% |
| Cc1nnc(NC(=O)CN2CCc3c(nc(C(C)C)n3C)C2)s1 | 17.3% |
| Cc1cccc(C(=O)N2CCCN(Cc3cscn3)CC2)c1 | -33.7% |
| CCOc1cc(=O)n2c(c1C(=O)OCc1ccc(OC)cc1)CCCC2 | 27.6% |
| COC[C@@H]1CN(C)C(=O)[C@@H]2CCN(Cc3ccco3)CC[C@H]12 | 54.1% |
| COCC1CCN(c2ccnc3ccsc23)C1 (centres undefined) | 79.5% |
| Cc1cccc(C(=O)N2CCSCC2)c1NC(=O)c1ccsc1 | 1.56% |
| CN(C)C(=O)c1c[nH]nc1C1CCN(S(=O)(=O)c2ccccc2)CC1 | -36.4% |
| c1cnnc(N2CCCC2CNCc2cccs2)c1 (centres undefined) | 19.5% |
| O=C(c1cc(-c2ccccc2)nc2onc(C3CC3)c12)N1CC[C@H](O)C1 | 73% |
| O=C(O)C1(Cc2cc(-c3ccccc3F)no2)CCOCC1 | 21.9% |
| COc1cccc2ccc(N3CCC(O)(c4ccc(C)cn4)CC3)nc12 | -44.2% |
| c1cnc(N2CCOCC3(C2)CN(c2nccs2)CCO3)nc1 (centres undefined) | 44.8% |
| COc1ccc(C(=O)N2CC(=O)N(CC3CC3)CC(O)C2)cc1 (centres undefined) | 42.7% |
| CCOC1COC2(CCN(Cc3ccc(F)cc3)CC2)C1 (centres undefined) | -24.5% |
| O=C(C1CCC2(CCN(c3nncs3)CC2)CO1)N1CCCC1 (centres undefined) | 57.1% |

| SMILES | INHIBITION |
| --- | --- |
| CC(C)OCCCNC(=O)CN(c1ccc(F)c(F)c1)S(C)(=O)=O | 62.3% |
| Cc1n[nH]c(CN2CCN(c3ncnc4scc(C)c34)CC2)c1Cl | 68.2% |
| c1csc(CN2CCc3nnc(COc4cncnc4)n3CC2)c1 | 20.5% |
| Cc1nc[nH]c1-c1nc2cc(S(=O)(=O)N3CCCC3)ccc2n1C | 4.71% |
| Cc1c(C(=O)N[C@H]2CN(CCS(C)(=O)=O)C[C@@H]2C2CC2)cnn1C | 29% |
| Cc1cc(C)n(NC(=O)c2ccccc2C)c(=O)c1 | -46.4% |
| CC(C)n1[nH]c(=O)c2c1NC(=O)CC2c1ccncc1 (centres undefined) | -19.1% |
| Cc1cc(C)cc(CN2C[C@H]3COC[C@H](N4CCN(C)CC4)[C@H]3C2)c1 | 47.4% |
| CC(C)N1CCC[C@H]1C(=O)NCC1CCN(c2cnn(C)c(=O)c2)CC1 | 15.1% |
| Cc1cnn(CC2CCCN2Cc2nccn2CC(F)(F)F)c1 (centres undefined) | -10.1% |
| CCn1cnnc1CNC(=O)NC(C)c1ccccn1 (centres undefined) | 57.8% |
| O=c1c(NCc2ccncc2)c(NCC(O)CN2CCOCC2)c1=O (centres undefined) | 50.8% |
| O=C(Cn1cc(-n2cccc2)cn1)NCC(F)(F)F | 6.83% |
| C[C@@H]1CN(c2ccc(Cl)cn2)CC[C@@]1(O)C1CCOCC1 | 17.215% |
| CCOc1ccc(C(=O)NC2CCN(c3ncccn3)CC2)cc1C | 34.2% |
| Cc1cc(-c2cnc(NC3CC3)nc2-c2ccco2)on1 | -21.4% |
| Cc1nc([C@@H]2C[C@@H]3CCN(C(=O)c4ccsc4)C[C@H]3O2)no1 | 18.5% |
| Cc1nccn1CCCN1CCC(c2nccn2CC2CCC2)CC1 | 60.2% |
| NC(=O)C1CCN(C(=O)NC2CCc3cc(Cl)ccc32)CC1 (centres undefined) | 18.4% |
| CSc1nc2ccsc2c(=O)n1CC(=O)N(C)C1CCCCC1 | 26.6% |
| O=C(CC(F)(F)F)N1C[C@@H]2CC[C@H]1CN(Cc1ccccc1)C2 | -8.47% |
| COCCN1CCCC(Cc2cnc(-c3c(C)nn(C)c3C)cn2)C1 (centres undefined) | -29.9% |

| SMILES | INHIBITION |
| --- | --- |
| Cn1ccc(C(=O)N2CCC3(CCN3c3ncccn3)C2)n1 (centres undefined) | 22.6% |
| COc1ccc(C(=O)NC2CC2)c(OC)c1 | 23.6% |
| NC(=O)C(NC(=O)c1cc(Cl)c[nH]1)c1ccccc1 (centres undefined) | 52.8% |
| Cc1nnc(C(NS(=O)(=O)c2cc(C#N)ccc2C)C(C)C)[nH]1 (centres undefined) | 49.1% |
| Cc1ncc(S(C)(=O)=O)c(N(C)CCCc2cnn(C)c2)n1 | 29.1% |
| FC(F)(F)c1cccc(CNc2nccc(C(F)(F)F)n2)c1 | -24.2% |
| COc1ccc(C2CCCN2C(=O)c2cc(C(C)C)on2)cc1 (centres undefined) | -75.1% |
| CC(C)C1SCC(=O)Nc2c1c(O)nn2C1CCCC1 (centres undefined) | 1.04% |
| CCc1ncc(C(=O)N(C)Cc2cc(-c3ccncc3)no2)cn1 | 59.7% |
| CCOCC1CN(C(=O)c2cnoc2C)Cc2cn(C)nc21 (centres undefined) | 51.2% |
| CC(C)OCCC(=O)NCCC(=O)N1CCN(c2ccccn2)CC1 | 14.2% |
| CC(C)(C)NC(=O)CNc1ncccn1 | -1.85% |
| Cc1cnn(CC2CCCCN2Cc2nccn2CC(F)(F)F)c1 (centres undefined) | -61.4% |
| CCNC(=O)[C@@H]1C[C@@H](NC(=O)CSC)CN1Cc1ccncc1 | 29.6% |
| O=C(COCc1nc(-c2ccncc2)no1)N1CCOCC1 | 1.06% |
| O=C(NCCCN1CCCCC1)c1ccc(-n2ccc3ccccc32)s1 | 84.5% |
| Cc1cc(C)nc(N2C[C@H]3OC(=O)N(CCc4cccc(Cl)c4)[C@H]3C2)n1 | -17.8% |
| N#Cc1ccc(N2CCCN(c3nccs3)CC2)nc1 | -28.2% |
| CC(C)(C)NC(=O)CN1CCCN(Cc2ccc(C#N)cc2)CC1 | -7.77% |
| COc1cc(N2CC3(CCN(S(C)(=O)=O)C3)C2)ncn1 | -21.7% |
| O=c1[nH]c2nc(N3CCCC3)ncc2c(=O)n1-c1cccc(F)c1 | 2.69% |

Reference: ChEMBL document CHEMBL4513216, “Probing the Open Global Health Chemical Diversity Library for Multistage-Active Starting Points for Next-Generation Antimalarials” (ACS Infect Dis, 2020)
